Data: PubChem BioAssay (Tox21)
A number with no mark means an inactive call. Entries that show only a call come without a potency. Activity calls are given as the source filed them. Unless noted, calls follow the shape of the dose curve; as a rule, active = well fitted curve in the direction sought with a large enough effect in the repeat runs; inconclusive = weak or mixed curves; inactive = no such curve, though single readings can be large; an effect the other way counts as inactive or inconclusive.

Tests used:
[1] = system: thyroid hormone receptor (rat, GH3 cells); test: qHTS assay to identify small molecule agonists of the thyroid receptor (TR) signaling pathway (AID 743066; calls by dose curve; also: potency is read from the fitted curve at half-maximal effect)
[2] = qHTS assay to identify small molecule antagonists of the estrogen receptor alpha (ER-alpha) signaling pathway - cell viability counter screen (AID 743074; calls by dose curve; also: nearly all actives have a fitted effect of over 45% in size; also: potency is read from the fitted curve at half-maximal effect)
[3] = qHTS assay to identify small molecule antagonists of the estrogen receptor alpha (ER-alpha) signaling pathway using the BG1 cell line - cell viability counter screen (AID 743081);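 also: compound given together with 17beta-estradiol as the ER stimulus; series mostly up to about 70 µM; nearly all actives have a fitted effect of over 45% in size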
Aromatase (Homo sapiens) = Aromatase (Homo sapiens) (UniProt P11511); test: qHTS assay to identify aromatase inhibitors (AID 743083); also: series mostly up to about 70 µM; nearly all actives have a fitted effect of over 55% in size
[4] = target: Estrogen receptor (Homo sapiens) (UniProt P03372); test: qHTS assay to identify small molecule antagonists of the estrogen receptor alpha (ER-alpha) signaling pathway (AID 743069; active = well fitted curve in the direction sought with a large enough effect in the signal ratio in the repeat runs, not every such curve was filed as active; inconclusive = weak or mixed curves, or effect the other way; inactive = no such curve, though single readings can be large or run the other way; the % refers to the signal ratio; also: potency is read from the fitted curve at half-maximal effect)
In short: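 In this cell-based reporter format, GripTite HEK293 cells harbouring ER-alpha-UAS-bla were grown overnight with 2% charcoal-stripped FBS, dosed with DMSO-dissolved compounds, then challenged with 17beta-estradiol. After 18 hr at 37C, beta-lactamase activity was detected by FRET fluorescence.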

[5] = target: Estrogen receptor (Homo sapiens) (UniProt P03372); test: qHTS assay to identify small molecule agonists of the estrogen receptor alpha (ER-alpha) signaling pathway (AID 743075; calls by dose curve)
[6] = qHTS assay to identify small molecule antagonists of the estrogen receptor alpha (ER-alpha) signaling pathway using the BG1 cell line (AID 743080; calls by dose curve;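 also: BG1 cells stimulated with 17beta-estradiol alongside compound; series mostly up to about 70 µM; nearly all actives have a fitted effect of over 25% in size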)
In short: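 BG1-Luc-4E2 cells (endogenous full-length ER-alpha, 4xERE luciferase) hormone-starved 5 days in charcoal-stripped FBS, plated 4,000/well for 24 h, then compound plus 17beta-estradiol for 21.5 h at 37 C; ONE-Glo luminescence read.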

[7] = qHTS assay to identify aromatase inhibitors - cell viability counter screen (AID 743084);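 also: cells stimulated with testosterone during compound exposure; nearly all actives have a fitted effect of over 55% in size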
[8] = target: Estrogen receptor (Homo sapiens) (UniProt P03372); test: qHTS assay to identify small molecule agonists of the estrogen receptor alpha (ER-alpha) signaling pathway using the BG1 cell line (AID 743079); also: nearly all actives have a fitted effect of over 20% in size; also: potency is read from the fitted curve at half-maximal effect

Sequence of Aromatase (Homo sapiens) (P11511 whole entry, looked up): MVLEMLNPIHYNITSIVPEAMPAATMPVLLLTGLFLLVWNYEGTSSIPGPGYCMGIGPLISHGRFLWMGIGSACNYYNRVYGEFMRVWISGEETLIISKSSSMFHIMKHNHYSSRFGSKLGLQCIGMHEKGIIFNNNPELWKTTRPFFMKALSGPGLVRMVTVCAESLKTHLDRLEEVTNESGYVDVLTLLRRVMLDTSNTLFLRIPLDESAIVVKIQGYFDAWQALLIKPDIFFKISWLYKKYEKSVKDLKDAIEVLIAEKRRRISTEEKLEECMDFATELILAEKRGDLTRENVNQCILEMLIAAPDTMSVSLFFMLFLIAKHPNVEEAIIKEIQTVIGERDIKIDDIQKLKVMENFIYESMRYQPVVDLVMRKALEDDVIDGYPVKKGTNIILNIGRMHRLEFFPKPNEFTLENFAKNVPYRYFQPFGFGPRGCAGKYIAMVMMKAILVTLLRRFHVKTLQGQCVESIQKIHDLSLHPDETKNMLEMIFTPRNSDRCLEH
Sequence of Estrogen receptor (Homo sapiens) (P03372 whole entry, looked up): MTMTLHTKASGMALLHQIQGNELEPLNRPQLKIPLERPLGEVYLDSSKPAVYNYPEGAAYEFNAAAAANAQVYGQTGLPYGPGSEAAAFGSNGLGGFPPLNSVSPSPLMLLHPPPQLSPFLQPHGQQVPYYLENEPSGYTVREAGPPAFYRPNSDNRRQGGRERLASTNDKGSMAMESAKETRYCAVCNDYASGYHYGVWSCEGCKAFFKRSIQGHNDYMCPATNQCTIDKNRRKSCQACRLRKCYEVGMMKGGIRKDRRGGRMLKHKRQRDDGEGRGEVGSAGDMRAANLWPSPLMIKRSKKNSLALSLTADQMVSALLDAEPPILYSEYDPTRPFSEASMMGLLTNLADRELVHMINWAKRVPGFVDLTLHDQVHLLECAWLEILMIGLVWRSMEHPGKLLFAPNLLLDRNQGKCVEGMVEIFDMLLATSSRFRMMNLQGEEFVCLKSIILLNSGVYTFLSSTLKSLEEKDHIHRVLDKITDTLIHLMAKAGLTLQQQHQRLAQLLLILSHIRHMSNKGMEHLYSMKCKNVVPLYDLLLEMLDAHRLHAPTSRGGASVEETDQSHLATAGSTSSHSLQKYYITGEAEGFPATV

SMILES	Potency [1]	Potency [2]	Potency [3]	Potency (Aromatase (Homo sapiens))	Potency [4]	Potency [5]	Potency [6]	Potency [7]	Potency [8]
C=CCOC(=O)CCC1CCCCC1	inactive	inactive	inactive	inactive	–	–	–	–	–
Cc1c(N)cccc1[N+](=O)[O-]	inactive	inactive	inactive	–	inactive	inactive	inactive	inactive	–
CCCCC/C=C\C/C=C\CCCCCCCC(=O)NC(C)c1ccccc1 (centres undefined)	inactive	inactive	inactive	–	–	inactive	inactive	inactive	inactive
CCNc1cc(O)ccc1C	inactive	inactive	inactive	inactive	inactive	inactive	inactive	inactive	inactive
c1ccc(CNCCNCc2ccccc2)cc1	inactive	inactive	inactive	inactive	inactive	inactive	inactive	inactive	inactive
Brc1c2ccccc2cc2ccccc12	inactive	inactive	inactive	–	–	–	–	inactive	30.9 µM (active)
CN(C)CCCN1c2ccccc2Sc2ccccc21	inactive	inactive	inactive	inactive	–	–	–	–	–
Cc1ncc(CO)c(C=O)c1O	inactive	inactive	inactive	inactive	inactive	inactive	inactive	inactive	inactive
Cc1cc(N)c2cc(NC(=O)Nc3ccc4nc(C)cc(N)c4c3)ccc2n1	inactive	inactive	inactive	inactive	–	–	–	inactive	–
CNC(=O)CN(CCN(CCN(CC(=O)[O-])CC(=O)NC)CC(=O)[O-])CC(=O)[O-].O.[Gd+3]	inactive	inactive	inactive	inactive	inactive	inactive	inactive	inactive	inactive
CN(Cc1ccc(C(C)(C)C)cc1)Cc1cccc2ccccc12	inactive	inactive	inactive	inactive	inactive	inactive	inactive	inactive	inactive
CCO[Si](CCCCl)(OCC)OCC	inactive	–	inactive	inactive	inactive	inactive	inactive	inactive	inactive
Cc1ccccc1S(=O)(=O)O	inactive	inactive	inactive	–	–	–	–	–	–
O=C(CS)Nc1ccccc1	inactive	inactive	–	inactive	15.1 µM [inconclusive] (active)	inactive	inactive	inactive	21.1 µM (active)
Nc1ncn([C@H]2C[C@H](O)[C@@H](CO)O2)c(=O)n1	3.35 µM (active)	inactive	inactive	inactive	–	–	–	inactive	–
CC(=O)[O][Al][O]C(C)=O	inactive	inactive	inactive	inactive	–	–	inactive	inactive	–
Cc1oc2c(NC(=O)c3c(Cl)cccc3Cl)cccc2c1C(C)(C)O	inactive	–	inactive	–	43.6 µM [inhibitor] (active)	inactive	–	inactive	–
Nc1c(CC(=O)O)cccc1C(=O)c1ccc(Br)cc1	inactive	inactive	inactive	inactive	inactive	inactive	inactive	inactive	inactive
CCOC(=O)C1=C[C@]2(CC)CCCN3CCc4c(n1c1ccccc41)[C@@H]32	–	inactive	inactive	inactive	inactive	inactive	inactive	inactive	inactive
CC1=CC[C@H](C(C)C)C=C1	–	inactive	inactive	inactive	inactive	inactive	inactive	inactive	inactive
CCOC(=O)COC(=O)c1cc(Oc2ccc(C(F)(F)F)cc2Cl)ccc1[N+](=O)[O-]	inactive	inactive	inactive	–	–	–	–	inactive	–
C[N+]1(C)CCC(OC(=O)C(O)(c2ccccc2)C2CCCC2)C1 (centres undefined)	–	–	inactive	–	inactive	inactive	inactive	inactive	inactive
CCCCCCCCCCCCN1CCCCCC1=O	inactive	43.6 µM (active)	inactive	–	–	–	–	inactive	–
O=C(O)c1ccc(-n2nc(-c3ccccc3O)nc2-c2ccccc2O)cc1	–	inactive	inactive	–	16.9 µM [inconclusive] (active)	inactive	–	–	–
CCN(CC)CCOC(=O)C(Cc1cccc2ccccc12)CC1CCCO1 (centres undefined)	–	inactive	inactive	inactive	–	–	–	inactive	–
